Screening results from PubChem BioAssay.
HP1b binding inh: blocks HP1-beta chromodomain binding to methylated histone tails | 390,000 tested, 0.56% active | AlphaScreen HP1-beta / biotin-H3K9me3 peptide binding | Potency, µM (titrated, usually from 114 µM), actives largely listed as inhibitors | P83916 | AID 540317; note: nearly all actives have a fitted effect of over 70% in size
Target sequence (P83916 whole entry, looked up): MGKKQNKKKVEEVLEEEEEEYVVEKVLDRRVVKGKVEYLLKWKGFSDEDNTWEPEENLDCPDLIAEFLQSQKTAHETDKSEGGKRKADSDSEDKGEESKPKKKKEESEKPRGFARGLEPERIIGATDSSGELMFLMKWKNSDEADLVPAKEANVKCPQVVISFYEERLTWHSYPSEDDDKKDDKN
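AlphaScreen: HP1-beta (50 nM) preformed 30 min with biotin-H3(1-18)K9me3 peptide (50 nM) in PBS pH 7.4, 0.01% Tween-20. Compound added for 30 min at RT, then streptavidin donor/nickel chelate acceptor beads (10 ug/mL) for 30 min.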
BAZ2B inh: inhibitors of human BAZ2B bromodomain. Potency, µM (highest dose often 114 µM), hits mostly inhibitors. Q9UIF8. 360,000 tested, 4.4% active. AlphaScreen BAZ2B-H3K14Ac peptide displacement; note: nearly all actives have a fitted effect of over 60% in size
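Inhibition is scored as reduced AlphaScreen emission. The BAZ2B/b-H3(5-23)K14Ac complex (50 nM each) in PBS pH 7.4, 0.01% Tween-20 meets compound (up to 110 uM) for 30 min at RT before bead addition.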
G9a block: blocks human histone lysine methyltransferase G9a; G9a H3K9 monomethylation, AlphaScreen, 2 h; Potency, µM (highest dose often 102 µM), hits mostly inhibitors; 350,000 tested, 8.8% active; AID 504332; note: nearly all actives have a fitted effect of over 75% in size
Target sequence (Q96KQ7 913-1193 limits assumed): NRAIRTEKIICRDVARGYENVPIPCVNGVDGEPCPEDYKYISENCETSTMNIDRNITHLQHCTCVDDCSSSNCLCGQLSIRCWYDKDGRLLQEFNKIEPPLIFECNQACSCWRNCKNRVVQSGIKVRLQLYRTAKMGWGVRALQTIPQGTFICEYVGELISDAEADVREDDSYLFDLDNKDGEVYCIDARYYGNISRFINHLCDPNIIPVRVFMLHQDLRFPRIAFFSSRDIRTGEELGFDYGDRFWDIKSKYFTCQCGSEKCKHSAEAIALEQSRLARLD
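Step 1: enzyme (final 20 nM) with compound, 15 min RT. Step 2: substrate peptide 500 nM and SAM 20 uM, 2 h RT. Step 3: anti-H3K9me1 antibody and AlphaScreen beads, 10 min, then plate read.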
JMJD2A Tudor inh: inhibitors of human JMJD2A Tudor domain; O75164; AlphaScreen JMJD2A-Tudor / H3K4me3 peptide binding; Potency, µM (top dose mostly 114 µM), usual class: inhibitors; 390,000 tested, 4.4% active; AID 504339; note: nearly all actives have a fitted effect of over 50% in size
Sfp inh: blocks B. subtilis Sfp PPTase activity; Q9F4F7; Biochemical Sfp PPTase activity, qHTS; Potency, µM, hits mostly inhibitors; 310,000 tested, 3.5% active; AID 1490;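 note: the enzyme is Sfp with the accession as filed and its product quenches rhodamine fluorescence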
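Fluorescence-quenching assay with 15 nM Sfp, 5 uM rhodamine-CoA and 12.5 uM BHQ-2-labelled ybbR peptide in pH 7.6 Hepes/MgCl2 buffer. Enzyme was pre-incubated with compound for 15 min at room temperature. Rate was taken from the 30-min fluorescence change (525/598 nm).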
Each line names hits and unclear results; the compound was inactive in the other large screens. Shown are actives, neighbours in structure and some others; about 12% of the full set was active somewhere. Calls come from the whole dose curve; as a rule, active = well fitted curve in the direction sought with a large enough effect; inconclusive = small, poorly fitted or top-dose-only effect, or another doubt; inactive = no such curve, though single readings can be large; an effect the other way counts as inactive or inconclusive.

COc1ccccc1NC(=O)CCn1c(=O)oc2cc(Cl)ccc21	none (no result: Sfp inh)
Cc1ccc(C)c2[nH]c(=O)c(CN(Cc3ccco3)C(=S)NCC3CCCO3)cc12 (centres undefined)	BAZ2B inh inconclusive, G9a block 40µM
Cc1ccc(NC(=O)CCc2c[nH]c3ccccc23)nc1	BAZ2B inh inconclusive, JMJD2A Tudor inh inconclusive
C=CCN(CC=C)C(=S)NC(=O)c1ccc(-c2ccccc2)cc1	BAZ2B inh 6.31µM, JMJD2A Tudor inh inconclusive, Sfp inh inconclusive
CC1CC(c2ccccc2)n2nc(NC(=O)CCc3ccccc3)nc2N1 (centres undefined)	BAZ2B inh 50µM, JMJD2A Tudor inh 79µM
C=CCn1c(-c2csc3ccccc23)n[nH]c1=S	G9a block inconclusive, JMJD2A Tudor inh 18µM
O=C(Cc1ccccc1)NCCS(=O)(=O)N1CCN(c2ccccc2)CC1	G9a block 50µM (no result: Sfp inh)
O=C(CSc1c2c(nc3cc(Cl)ccc13)CCCC2)N1CCN(c2ccccc2F)CC1	none (no result: Sfp inh)
Cn1c(SCC(=O)c2ccc(F)cc2)nnc1-c1cccnc1	none
O=[N+]([O-])c1ccc(-c2n(-c3ccccn3)c3ccccc3[n+]2-c2ccccn2)cc1	BAZ2B inh inconclusive, G9a block 50µM, JMJD2A Tudor inh inconclusive
CCOc1ccc(OCC(=O)Nc2ccccc2N2CCCC2)cc1	BAZ2B inh inconclusive, G9a block 50µM, JMJD2A Tudor inh inconclusive (no result: Sfp inh)
Nn1c(=S)[nH]nc(Cc2ccc(O)cc2)c1=O	BAZ2B inh inconclusive, G9a block inconclusive, Sfp inh 16µM
S=c1[nH]nc(CCc2ccccc2)n1-c1ccccc1	G9a block 1.4µM, JMJD2A Tudor inh 11µM
CCOc1ccc(N2C(=O)CC(Sc3ncccn3)C2=O)cc1 (centres undefined)	none
CCC(=O)Nc1cccc(-c2nnc(SCC(=O)c3ccccc3)n2C)c1	HP1b binding inh inconclusive, G9a block inconclusive, JMJD2A Tudor inh 39.8µM, Sfp inh 79.4µM (no result: BAZ2B inh)
CCN1CCN(c2ccc(NC(=O)c3ccc([N+](=O)[O-])o3)cc2Cl)CC1	none
COc1nc(OC)nc(Oc2ccc(Cl)cc2[N+](=O)[O-])n1	none
Cc1cc(C)cc(NC(=O)C(Sc2ncnc3ccccc23)c2ccccc2)c1 (centres undefined)	none
O=C(CSc1nnc(CNC(=O)c2ccccc2)o1)NCc1ccccc1Cl	none
COc1cc(NC(=O)C2=C(N3CCOCC3)/C(=C/c3ccc(Cl)cc3)CC2)cc(OC)c1OC	Sfp inh inconclusive
CC(=O)NCCOc1cccc(OCCNC(C)=O)c1	none
COC(=O)[C@]1(Cc2ccccc2)N[C@H](c2ccc(-c3cccc(Cl)c3)c(OC)c2)[C@@H]2C(=O)N(C)C(=O)[C@@H]21	JMJD2A Tudor inh inconclusive (no result: BAZ2B inh, G9a block, Sfp inh)
Cc1nn(CCO)c(C)c1Oc1ccccc1O	none
CCN1C(C(=O)c2ccccc2)=C(OC(=O)c2ccccc2OC)c2ccccc2S1(=O)=O	JMJD2A Tudor inh inconclusive (no result: Sfp inh)
COc1ccc(NC(=O)CSc2ncnc3sc(C)cc23)cc1	none
O=C(N/N=C/c1ccccc1Cl)c1nc2ccc([N+](=O)[O-])cc2c(=O)[nH]1	G9a block inconclusive, JMJD2A Tudor inh 25µM
Cc1ccc(N2C(=O)c3ccccc3C2C(=O)c2ccc(C)c(C)c2O)cc1 (centres undefined)	HP1b binding inh inconclusive, JMJD2A Tudor inh 50µM, Sfp inh inconclusive (no result: G9a block)
Cc1ccc(/C=N/NC(=O)C2(O)c3ccccc3-c3ccccc32)o1	G9a block 56µM, Sfp inh inconclusive
COc1ccccc1/C=C/CN1CC(C)OC(C)C1 (centres undefined)	HP1b binding inh inconclusive, BAZ2B inh 44.7µM, G9a block inconclusive, JMJD2A Tudor inh 3.16µM
Cc1cc(C)nc(SSc2nc(C)cc(C)n2)n1	G9a block 0.4µM, JMJD2A Tudor inh 10µM, Sfp inh 2.2µM
S=c1[nH]nc(Cc2ccccc2)n1-c1ccc(Cl)cc1	G9a block inconclusive, JMJD2A Tudor inh 79µM
CCN(C(=O)CN1C(=O)NC2(CCc3ccccc32)C1=O)C1CCCCC1 (centres undefined)	G9a block 44.7µM (no result: Sfp inh)
COc1ccccc1C(=O)OCc1cc(=O)n2nc(C3CC3)sc2n1	none (no result: Sfp inh)
O=C(N/N=C/c1ccc([N+](=O)[O-])cc1)c1cccc(N2CCCC2=O)c1	BAZ2B inh 79.4µM, G9a block inconclusive
c1ccc(Oc2cccc(CN3CCCCC3)c2)cc1	BAZ2B inh inconclusive
COC(=O)c1c(C)[nH]c(C(=O)CN2CCOCC2)c1C	none
CCOC(=O)CSc1nc2c(c(-c3ccc(C)o3)c1C#N)CCCC2	G9a block inconclusive, Sfp inh 14.1µM
CC1CCN(S(=O)(=O)c2ccc(C(=O)Nc3nnc(C4=COCCO4)o3)cc2)CC1	BAZ2B inh inconclusive, G9a block inconclusive
CCN(CC)c1ncnc2c1nnn2C	none (no result: BAZ2B inh, G9a block, Sfp inh)
O=C(N/N=C/c1ccc([N+](=O)[O-])cc1)c1cccs1	G9a block 50µM
COC(=O)CCC(=O)OC1(C)C(=O)C2=CN(CC(C)C)C(c3ccc(OC)cc3)=CC2=C(Br)C1=O (centres undefined)	BAZ2B inh 40µM, Sfp inh inconclusive (no result: HP1b binding inh, JMJD2A Tudor inh)
CC1=CC(c2ccc(Cl)cc2)n2nc(NC(=O)CCC(=O)O)nc2N1 (centres undefined)	BAZ2B inh 50µM, G9a block 20µM, JMJD2A Tudor inh inconclusive
CCOC(=O)c1cccc(C2=CC(=O)C[C@H](c3ccc(Cl)cc3)C2)c1	none (no result: Sfp inh)
CCN(CC)CCN(C(=O)C1CCCCC1)c1nc2cc3c(cc2s1)OCO3	G9a block inconclusive, JMJD2A Tudor inh inconclusive
COc1cc2c(cc1OC)CC(=O)N(C)CC2	none
COc1ccccc1NS(=O)(=O)c1ccc(N/N=C/c2c(C)nn(-c3ccccc3)c2N2CCCC2)c([N+](=O)[O-])c1	HP1b binding inh inconclusive, BAZ2B inh 4.5µM, G9a block 4.5µM, JMJD2A Tudor inh inconclusive
O=C1C(=O)N(Cc2ccc(Cl)c(Cl)c2)c2ccccc21	Sfp inh 50.1µM (no result: HP1b binding inh, BAZ2B inh, G9a block, JMJD2A Tudor inh)
Cc1ccc(/C=C2\C(=O)Nc3ccccc32)o1	HP1b binding inh 44.7µM, BAZ2B inh 39.8µM, G9a block 8.91µM, JMJD2A Tudor inh 44.7µM, Sfp inh 15.8µM
COc1ccc(-c2cn3cc(C)ccc3n2)cc1Br	none
CCN(CC(=O)Nc1c(F)cccc1F)C(=O)c1cc(S(=O)(=O)NCc2ccccc2)ccc1C	none (no result: Sfp inh)
